Test results as given in PubChem BioAssay AID1259418 (Broad Institute, 2018).
Out of some 3,400 compounds screened, about 840 (25%) were called active. Inconclusive results (about 11%) are left out. A selection follows. Results with a measured potency or affinity are listed apart. Unmarked numbers belong to inactive results.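 Rule for the calls: active = fitted half-maximal concentration of signal decrease at or below twice the sample's top tested concentration; inconclusive = flat curve between -70 and -30 percent, or poor fit; inactive = flat within 30 percent, signal rise, or potency above limit.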

Assay: T. gondii growth inhibition with IFN-gamma, dose response, cell-based, ME49Luc, HeLa, luciferase, 72 h (AID 1259418)
Settings: T. gondii ME49Luc in IFN-y HeLa, active compounds read low, -100% = high-dose IFN-γ control wells; at 19.5 µM unless noted

SMILES | max activity
N#CCSC1=Nc2ccccc2C2=NC(CCC(=O)NCc3ccccc3)C(=O)N12 (stereo unspecified) | 72.9%
CCOc1ccc(-c2nc(CN3CCN(C(=O)Nc4cc(C)ccc4C)CC3)c(C)o2)cc1 | -22.4%
Cc1nc(OCC(=O)Nc2ccccc2Cl)c2ccccc2n1 | 28.8% [at 0.35 µM]
CCc1nc(OCC(=O)Nc2cc(OC)cc(OC)c2)c2ccccc2n1 | 14.7% [at 0.68 µM]
COc1ccc(-c2nc(Cn3nnc(-c4nc(-c5cccnc5)no4)c3C)c(C)o2)cc1 | 6.33% [at 5 µM]
Cc1nc(OCC(=O)Nc2cccc(C)c2C)c2ccccc2n1 | 9.02% [at 0.16 µM]
Cc1nc(CCNC(=O)[C@H]2CCCN2S(=O)(=O)c2ccc(F)cc2)cs1 | 18.1% [at 1.35 µM]
O=C(NCCc1csc(-c2ccccc2)n1)[C@H]1CCCN1S(=O)(=O)c1cccc(F)c1 | -25.4% [at 1.35 µM]
Cc1ccc(S(=O)(=O)N2CCC[C@@H]2C(=O)NCCc2csc(C)n2)cc1 | 7.86% [at 10 µM]
Cc1nc(CCNC(=O)[C@H]2CCCN2S(=O)(=O)c2ccccc2C)cs1 | 12.4% [at 10 µM]
Cc1nc(CCNC(=O)[C@H]2CCCN2S(=O)(=O)c2ccc(Cl)cc2)cs1 | 23.5% [at 0.16 µM]
Cc1nc(CCNC(=O)[C@H]2CCCN2S(=O)(=O)c2ccc(C)c(C)c2)cs1 | 15.2% [at 10 µM]
Cc1c(S(=O)(=O)N2CCC[C@@H]2C(=O)NCCc2csc(-c3ccccc3)n2)cnn1C(F)F | 5.67% [at 2.6 µM]
CCc1ccc(S(=O)(=O)N2CCc3nc(-c4cccc(OC)c4)sc3C2)cc1 | -5.58% [at 5 µM]
Cc1cccc(-n2ncc3c(NC4CCCCCCCCCCC4)ncnc32)c1 | 22.5% [at 10 µM]
CCOC(=O)c1cccc(NC(=O)Nc2ccc(-c3nc(-c4ccccc4)co3)cc2)c1 | 14.5% [at 0.16 µM]
COc1ccccc1-c1nc(Cn2nnc(-c3nc(-c4ccc(F)cc4)no3)c2C)c(C)o1 | 9.82% [at 0.16 µM]
CS(=O)(=O)N1CCO[C@@H]2CN(C(=O)Cc3ccccn3)CC[C@H]2C1 | -7.92% [at 0.3 µM]

SMILES | max activity
COc1ccc(-c2nc(Cn3nnc(-c4nc(-c5ccc(OC(C)C)cc5)no4)c3C)c(C)o2)cc1 | 11.3% [at 0.35 µM]
COc1cccc(NC(=O)Nc2ccc(-c3nc(-c4cccc(Br)c4)co3)cc2)c1 | 13.3%
Cc1ccc(C(=O)Nc2c(C(=O)N3CCCC3)[nH]c3ccc(C)cc23)cc1 | 49.7% [at 10 µM]
CCC(C)NC(=O)Cn1c(=O)c(S(=O)(=O)c2ccccc2)cc2cc(C)ccc21 (stereo unspecified) | -4.98% [at 10 µM]
CCc1ccc(S(=O)(=O)N2CCC[C@@H]2C(=O)NCCc2csc(C)n2)cc1 | -9.49% [at 0.35 µM]
Cc1nc(CCNC(=O)[C@H]2CCCN2S(=O)(=O)c2ccc(Cl)s2)cs1 | 12.6% [at 0.16 µM]
CC(C)(C)c1ccc(S(=O)(=O)N2CCC[C@@H]2C(=O)NCCc2csc(-c3ccccc3)n2)cc1 | -14.7% [at 0.16 µM]
O=C(NCCc1csc(-c2ccccc2)n1)[C@H]1CCCN1S(=O)(=O)c1cccc(Cl)c1 | -25.7%
Cc1cc(C)cc(C(=O)N2CCC[C@@H]2C(=O)NCCc2csc(-c3ccccc3)n2)c1 | -12.7%
Cc1cc(C)c(S(=O)(=O)N2CCC[C@@H]2C(=O)NCCc2csc(-c3ccccc3)n2)cc1C | -22.5%
COc1ccc(CNC(=O)Nc2ccc(-c3nc(-c4ccc(C)cc4C)co3)cc2)cc1 | 20.3% [at 1.35 µM]
Cc1oc(-c2ccccc2)nc1CSc1nc2c(c(=O)[nH]1)CN(Cc1ccc(F)cc1)CC2 | 22.6% [at 0.35 µM]
Cc1ccc(-c2coc(-c3ccc(NC(=O)C4CCCCC4)cc3)n2)cc1 | 55.5%
Cc1ccc(-c2coc(-c3ccc(NC(=O)c4cccc(C)c4)cc3)n2)cc1 | 70.3% [at 10 µM]
Cc1ccc(-c2nc(Cn3nnc(-c4nc(-c5ccccc5Br)no4)c3C)c(C)o2)cc1 | -6.98% [at 5 µM]
Cc1ccccc1C(=O)N1CSC[C@@H]1C(=O)NCCc1csc(-c2ccccc2)n1 | -16.3%
COc1ccccc1-c1noc(C2CCCN2C(=O)Cc2c[nH]c3ccccc23)n1 (stereo unspecified) | -7.96% [at 0.35 µM]
COc1ccccc1-c1noc(C2CCCN2C(=O)c2ccc3cc[nH]c3c2)n1 (stereo unspecified) | 14.5% [at 10 µM]
